The text below walks through data of PubChem BioAssay (NCATS).

Assay [1] addresses Cytochrome P450 1A2 (Homo sapiens) (UniProt P05177). Put plainly: p450-cyp1a2 (AID 410; calls by dose curve;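 also: -100% = full effect of reference inhibitor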). Summed up: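 20nM CYP1A2, 100uM Luciferin-ME (=Km), 100mM KPO4; cpd 10 min RT; +NADPH regen, 60 min RT; stop/detect 20 min; luminescence. Normalized to furafylline 57 uM = full inhibition.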
Assay [2] has as its target Glucocorticoid receptor (Homo sapiens) (UniProt P04150). Nature of the assay: GR-GFP Redistribution (AID 450;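 active = compounds whose dose series gives a full or clear partial fitted curve of increased nuclear translocation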; also: potency is read from the fitted curve at half-maximal effect). The settings on record: U2OS GR-GFP nuclear translocation, laser cytometry, 2 h.
Assay [3] has the same target. Put plainly: GR-EFC Redistribution (AID 451; calls by dose curve; also: potency is read from the fitted curve at half-maximal effect). The note with it: CHO-K1 GR-EFC translocation, beta-gal luminescence, 2 h. Summed up:
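Translocation of GR-ED fusion to nuclear EA restores b-gal, read by luminescence after 1 h room-temperature detection. Engineered CHO-K1 biosensor cells, 1,000/well, exposed 2 h at 37 C to titrations up to 46 uM final.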

Assay [4] has as its target Mitogen-activated protein kinase 10 (Mus musculus) (UniProt Q61831). Nature of the assay: JNK3 AlphaScreen Assay (AID 530; active = well fitted curve in either direction with a large enough effect, not every such curve was filed as active;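 also: kinase came from lysate of stimulated human HepG2 cells; signal reports phosphorylation of biotinylated GST-cJun 1-79 at Ser73 with 10 µM ATP; % is scaled to controls: 0 for no effect and ±100 for the full control effect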). Summed up: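 Kinase buffer: 20 mM Tris-HCl pH 7.6, 10 mM MgCl2, 1 mM DTT, 0.1 mM Na3VO4, 0.01% Tween-20; ATP 10 uM. Substrate biotin-GST-cJun(1-79), enzyme from activated HepG2 lysates. Detection by Ser73 phospho-antibody AlphaScreen.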
(In general: Alpha assays give light when donor and acceptor beads are brought close together.)

The target of assay [5] is Cytochrome P450 2C9 (Homo sapiens) (UniProt P11712). Put plainly: qHTS Assay for Inhibitors and Substrates of Cytochrome P450 2C9 (AID 883). Also: potency is read from the fitted curve at half-maximal effect; nearly all actives have a fitted effect of over 60% in size. Summed up: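 Turnover of Luciferin-H (100uM, KM) by 10nM human CYP2C9 was measured over 60 min at 37C with NADPH regeneration; inhibitors and some substrates reduce luminescence. Data normalized to sulphaphenazole 57uM.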
Chain of Cytochrome P450 2C9 (Homo sapiens) (P11712 whole entry, looked up): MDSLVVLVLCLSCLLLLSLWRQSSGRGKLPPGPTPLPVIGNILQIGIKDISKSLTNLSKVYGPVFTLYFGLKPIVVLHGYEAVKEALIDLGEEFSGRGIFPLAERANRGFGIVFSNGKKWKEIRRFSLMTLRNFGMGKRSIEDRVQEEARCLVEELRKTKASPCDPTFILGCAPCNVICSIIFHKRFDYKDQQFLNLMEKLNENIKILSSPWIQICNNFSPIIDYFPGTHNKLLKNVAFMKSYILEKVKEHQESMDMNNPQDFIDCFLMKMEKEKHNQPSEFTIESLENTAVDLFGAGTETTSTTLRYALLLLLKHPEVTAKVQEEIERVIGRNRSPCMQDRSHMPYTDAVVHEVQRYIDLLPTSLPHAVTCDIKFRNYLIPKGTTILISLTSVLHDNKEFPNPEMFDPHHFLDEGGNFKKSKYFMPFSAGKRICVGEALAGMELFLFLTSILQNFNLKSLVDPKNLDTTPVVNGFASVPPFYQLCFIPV
Assay [6] concerns the target Cytochrome P450 2C19 (Homo sapiens) (UniProt P33261). Nature of the assay: qHTS Assay for Inhibitors and Substrates of Cytochrome P450 2C19 (AID 899). Also: nearly all actives have a fitted effect of over 60% in size. Also: potency is read from the fitted curve at half-maximal effect. The procedure, abridged:
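Reactions contain 5nM enzyme, 10uM Luciferin-H EGE (KM) and 50mM KPO4; compound preincubates 10 min at 37C, NADPH regeneration starts turnover for 60 min. Luminescence after detection reagent gives activity.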
In general terms: qHTS replaces the single test concentration by a dilution series.

The target in assay [7] is DNA dC->dU-editing enzyme APOBEC-3G (Homo sapiens) (UniProt Q9HC16). Nature of the assay: qHTS for inhibitors of Vif-A3G interactions: Validation (AID 588379). Also: 0% is about no effect. The procedure, abridged: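 Yellow fluorescence (Ex 488, Em 500-530) of Vif-coexpressing HeLa A3G-eYFP cells, scanned by Acumen cytometer, reports blocked A3G degradation. Cells plated at 700/well overnight at 37 deg C before compound addition, then a further overnight compound incubation at 37 deg C.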
Chain of DNA dC->dU-editing enzyme APOBEC-3G (Homo sapiens) (Q9HC16 whole entry, looked up): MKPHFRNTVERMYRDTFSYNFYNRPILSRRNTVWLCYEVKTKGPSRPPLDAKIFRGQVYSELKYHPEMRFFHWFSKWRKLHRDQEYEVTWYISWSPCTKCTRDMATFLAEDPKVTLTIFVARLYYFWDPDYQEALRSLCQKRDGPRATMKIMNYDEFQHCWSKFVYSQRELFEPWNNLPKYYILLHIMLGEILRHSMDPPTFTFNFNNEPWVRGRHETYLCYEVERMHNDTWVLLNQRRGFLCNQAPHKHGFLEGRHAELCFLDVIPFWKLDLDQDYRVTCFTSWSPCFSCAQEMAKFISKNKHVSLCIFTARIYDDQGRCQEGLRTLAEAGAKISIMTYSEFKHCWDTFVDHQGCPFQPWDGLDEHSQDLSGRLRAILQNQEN

Assay [8] deals with Zika virus NS2B-NS3 protease. Put plainly: Primary screen GU AMC qHTS for Zika virus inhibitors (AID 1347154).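 Also: 0% = no-inhibitor control and -100% = no-enzyme control; nearly all actives have a fitted effect of over 70% in size.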 Summed up: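 Fluorogenic AMC-substrate cleavage by noncovalent NS2B-NS3 protease complex (25 nM, pH 8.0 Tris buffer with Tween 20) followed for 15 minutes at room temperature (~20% conversion). Percent inhibition from ex340/em450 signal change, fitted by 4-parameter Hill equation.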

In assay [9] the target is Cytochrome P450 2D6 (Homo sapiens) (UniProt P10635). Put plainly: Cytochrome P450 family 2 subfamily D member 6 (CYP2D6) small molecule antagonists: luciferase biochemical (cell-free) qHTS assay (AID 1645840; active = well fitted curve in the direction sought with a large enough effect in the repeat runs; an effect the other way counts as inactive or inconclusive; also: % is scaled to controls: 0 for no effect and ±100 for the full control effect; nearly all actives have a fitted effect of over 55% in size). The procedure, abridged: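 P450-Glo CYP2D6 system: proluciferin substrate converted by enzyme to luciferin, read by luminescence proportional to activity. Enzyme-substrate mix with compound 10 min at room temperature, then NADPH regeneration 1 h before detection reagent.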
Chain of Cytochrome P450 2D6 (Homo sapiens) (P10635 whole entry, looked up): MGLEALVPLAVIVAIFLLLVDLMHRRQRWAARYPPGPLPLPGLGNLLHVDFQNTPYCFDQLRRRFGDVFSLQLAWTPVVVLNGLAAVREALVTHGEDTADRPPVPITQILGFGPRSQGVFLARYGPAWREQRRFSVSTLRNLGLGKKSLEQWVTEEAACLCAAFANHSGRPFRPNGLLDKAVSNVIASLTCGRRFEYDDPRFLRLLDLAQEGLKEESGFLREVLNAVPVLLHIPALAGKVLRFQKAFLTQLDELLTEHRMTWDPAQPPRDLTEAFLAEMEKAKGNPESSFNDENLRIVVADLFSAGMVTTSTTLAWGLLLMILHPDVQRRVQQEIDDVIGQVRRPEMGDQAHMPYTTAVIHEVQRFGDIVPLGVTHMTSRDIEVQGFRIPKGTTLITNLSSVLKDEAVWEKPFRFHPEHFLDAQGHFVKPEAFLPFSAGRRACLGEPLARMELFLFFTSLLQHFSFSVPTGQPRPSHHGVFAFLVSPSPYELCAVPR

The target in assay [10] is Cytochrome P450 2C9 (Homo sapiens) (UniProt P11712). Put plainly: Cytochrome P450 family 2 subfamily C member 9 (CYP2C9) small molecule antagonists: luciferase biochemical (cell-free) qHTS assay (AID 1645842; active = well fitted curve in the direction sought with a large enough effect in the repeat runs; an effect the other way counts as inactive or inconclusive; also: % is scaled to controls: 0 for no effect and ±100 for the full control effect; nearly all actives have a fitted effect of over 55% in size). Summed up: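 P450-Glo CYP2C9 system: proluciferin substrate with enzyme in mix containing 0.4% BSA, 10 min at room temperature, then NADPH regeneration solution added and incubated 1 h at 37C. Detection reagent stopped reaction; luminescence read after 20 min as RLU.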

In assay [11] the target is 3',5'-cyclic-AMP phosphodiesterase 4B (Homo sapiens) (UniProt Q07343). Put plainly: qHTS Assay for Inhibitors of PDE-IV (AID 607; active = well fitted activation curve with a large enough effect in the main read-out, with a control signal flat, not every such curve was filed as active; also: % of control where 0% means no effect). Summed up: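 Live HEK293 cells with a modified cyclic nucleotide-gated (CNG) channel report intracellular cAMP via membrane-potential dye fluorescence (ex 535/em 590 nm). Endogenous PDE-IV was targeted. Compounds were tested at up to 22.9 uM final; RO 20-1724 100 uM served as control.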
Chain of 3',5'-cyclic-AMP phosphodiesterase 4B (Homo sapiens) (Q07343 whole entry, looked up): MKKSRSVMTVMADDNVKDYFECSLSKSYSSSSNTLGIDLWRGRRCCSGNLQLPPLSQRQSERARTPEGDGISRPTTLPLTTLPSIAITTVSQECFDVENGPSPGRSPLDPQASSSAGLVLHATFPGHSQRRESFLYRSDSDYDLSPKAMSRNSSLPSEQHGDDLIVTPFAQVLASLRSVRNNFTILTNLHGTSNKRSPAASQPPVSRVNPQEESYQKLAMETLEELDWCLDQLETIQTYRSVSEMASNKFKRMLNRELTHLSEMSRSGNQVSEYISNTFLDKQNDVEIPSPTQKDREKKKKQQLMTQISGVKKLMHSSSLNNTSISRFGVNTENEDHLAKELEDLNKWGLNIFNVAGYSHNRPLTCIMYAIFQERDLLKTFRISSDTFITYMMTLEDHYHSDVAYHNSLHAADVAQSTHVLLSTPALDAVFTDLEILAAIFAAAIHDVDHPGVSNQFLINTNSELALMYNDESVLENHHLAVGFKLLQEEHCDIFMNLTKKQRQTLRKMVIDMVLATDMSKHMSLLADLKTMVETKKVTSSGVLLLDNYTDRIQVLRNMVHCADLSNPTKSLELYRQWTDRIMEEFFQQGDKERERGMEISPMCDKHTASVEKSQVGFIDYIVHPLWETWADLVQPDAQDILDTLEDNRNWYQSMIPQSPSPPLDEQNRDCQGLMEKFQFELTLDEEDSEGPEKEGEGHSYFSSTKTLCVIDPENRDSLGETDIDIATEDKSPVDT

Assay [12] can be described thus: qHTS Assay for Lipid Storage Modulators (AID 1519; calls by dose curve; as to activity change, negative = inhibition: % is scaled to controls: 0 for no effect and ±100 for the full control effect). The note with it: Drosophila S3 cells, BODIPY lipid droplet/cell ratio, laser cytometry, cells loaded with oleic acid; for activity change, negative = inhibition: at 57.5 µM (top of the series). The procedure, abridged:
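Cells seeded at 5,000 per well were treated with compounds over a concentration series and loaded with oleic acid (400 uM, as added). Lipid droplet fluorescence (488 nm excitation, 500-530 nm channel) was read by laser-scanning cytometry and normalized to 20 uM Triacsin C.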

Assay [13] concerns the target Ubiquitin carboxyl-terminal hydrolase 1 (Homo sapiens) (UniProt O94782). Nature of the assay: Inhibitors of USP1/UAF1: Pilot qHTS (AID 504865).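 Also: rhodamine fluorescence freed from ubiquitin-rhodamine substrate followed over time; top concentration of the series differs between compounds; % is scaled to controls: 0 for no effect and ±100 for the full control effect; nearly all actives have a fitted effect of over 35% in size.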 The procedure, abridged: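 In 50mM HEPES pH 7.8 containing 0.5mM EDTA, 1mM TCEP, 0.1 mg/ml BSA and 0.01% Tween-20, 1nM USP1/UAF1 is exposed to compound for 15 min, then Ub-Rho (150nM final) is added and fluorescence is read over time.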

Assay [14] addresses Tyrosyl-DNA phosphodiesterase 1 (Homo sapiens) (UniProt Q9NUW8). Put plainly: Confirmation Assay for Inhibitors of Tyrosyl-DNA Phosphodiesterase (TDP1) (AID 489007). Also: potency is read from the fitted curve at half-maximal effect; nearly all actives have a fitted effect of over 40% in size. The note with it: recombinant human TDP1 enzymatic activity, dose-response. Summed up: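 AlphaScreen read-out: streptavidin donor and anti-FITC acceptor beads (10 ug/ml) bind intact substrate, so Tdp1 removal of tyrosine-FITC lowers signal. Enzyme 1 nM, substrate 15 nM, 5 min reaction at room temperature after 15 min compound preincubation.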

Where [15] appears, read: measured here: cell count channel max response.
The mark [16] stands for this setting: measured here: lipid channel max response.

The structures appear in SMILES notation. Results filed as inconclusive are left out. The source made the active and inactive calls. Unless noted, calls follow the shape of the dose curve; as a rule, active = well fitted curve in the direction sought with a large enough effect; inconclusive = small, poorly fitted or top-dose-only effect, or another doubt; inactive = no such curve, though single readings can be large; an effect the other way counts as inactive or inconclusive.

Chain of Glucocorticoid receptor (Homo sapiens) (P04150 whole entry, looked up): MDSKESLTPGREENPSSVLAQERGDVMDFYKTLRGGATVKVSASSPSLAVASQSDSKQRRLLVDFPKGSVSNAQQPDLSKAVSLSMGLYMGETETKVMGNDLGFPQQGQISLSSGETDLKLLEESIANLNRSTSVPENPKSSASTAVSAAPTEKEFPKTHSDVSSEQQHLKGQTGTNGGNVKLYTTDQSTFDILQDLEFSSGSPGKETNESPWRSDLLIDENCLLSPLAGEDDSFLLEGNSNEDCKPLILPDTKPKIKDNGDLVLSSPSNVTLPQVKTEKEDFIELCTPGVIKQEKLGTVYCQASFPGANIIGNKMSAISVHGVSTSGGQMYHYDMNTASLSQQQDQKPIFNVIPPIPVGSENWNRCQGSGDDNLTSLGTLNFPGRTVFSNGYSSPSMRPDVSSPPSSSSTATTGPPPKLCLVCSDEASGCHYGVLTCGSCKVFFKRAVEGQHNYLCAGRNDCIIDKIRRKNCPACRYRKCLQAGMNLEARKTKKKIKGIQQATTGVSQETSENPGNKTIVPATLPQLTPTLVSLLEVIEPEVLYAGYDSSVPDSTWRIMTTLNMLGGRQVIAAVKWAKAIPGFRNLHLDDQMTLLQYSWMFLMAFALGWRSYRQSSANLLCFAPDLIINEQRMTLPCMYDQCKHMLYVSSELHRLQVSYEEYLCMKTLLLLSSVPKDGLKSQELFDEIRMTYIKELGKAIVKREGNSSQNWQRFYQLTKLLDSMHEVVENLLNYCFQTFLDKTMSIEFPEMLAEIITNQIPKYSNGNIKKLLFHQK
Chain of Cytochrome P450 2C19 (Homo sapiens) (P33261 whole entry, looked up): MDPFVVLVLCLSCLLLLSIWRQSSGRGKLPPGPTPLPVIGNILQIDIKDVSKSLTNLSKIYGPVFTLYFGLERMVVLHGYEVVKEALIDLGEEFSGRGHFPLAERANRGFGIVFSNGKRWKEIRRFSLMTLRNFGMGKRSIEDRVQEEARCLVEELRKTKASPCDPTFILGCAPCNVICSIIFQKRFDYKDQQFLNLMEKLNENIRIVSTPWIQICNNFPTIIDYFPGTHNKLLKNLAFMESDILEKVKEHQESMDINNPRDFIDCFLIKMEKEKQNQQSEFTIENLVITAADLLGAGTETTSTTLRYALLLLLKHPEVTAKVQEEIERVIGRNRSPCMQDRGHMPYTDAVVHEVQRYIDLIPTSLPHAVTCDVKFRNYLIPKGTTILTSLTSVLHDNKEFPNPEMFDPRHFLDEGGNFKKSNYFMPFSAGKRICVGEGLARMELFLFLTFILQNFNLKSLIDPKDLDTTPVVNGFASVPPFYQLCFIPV
Chain of Cytochrome P450 1A2 (Homo sapiens) (P05177 whole entry, looked up): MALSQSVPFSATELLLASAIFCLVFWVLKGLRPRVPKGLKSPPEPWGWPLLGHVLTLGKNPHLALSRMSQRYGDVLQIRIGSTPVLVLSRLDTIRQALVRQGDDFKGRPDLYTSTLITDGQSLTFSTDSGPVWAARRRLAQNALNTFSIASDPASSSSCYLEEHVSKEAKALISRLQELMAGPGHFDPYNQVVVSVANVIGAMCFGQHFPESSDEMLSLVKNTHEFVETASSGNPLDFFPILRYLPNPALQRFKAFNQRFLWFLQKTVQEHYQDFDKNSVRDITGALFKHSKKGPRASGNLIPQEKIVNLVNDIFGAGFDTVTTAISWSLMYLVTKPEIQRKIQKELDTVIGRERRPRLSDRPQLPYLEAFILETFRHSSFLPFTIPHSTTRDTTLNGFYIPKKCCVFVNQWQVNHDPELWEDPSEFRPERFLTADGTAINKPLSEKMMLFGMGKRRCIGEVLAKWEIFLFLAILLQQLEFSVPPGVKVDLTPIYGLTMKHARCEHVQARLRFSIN
Chain of Ubiquitin carboxyl-terminal hydrolase 1 (Homo sapiens) (O94782 whole entry, looked up): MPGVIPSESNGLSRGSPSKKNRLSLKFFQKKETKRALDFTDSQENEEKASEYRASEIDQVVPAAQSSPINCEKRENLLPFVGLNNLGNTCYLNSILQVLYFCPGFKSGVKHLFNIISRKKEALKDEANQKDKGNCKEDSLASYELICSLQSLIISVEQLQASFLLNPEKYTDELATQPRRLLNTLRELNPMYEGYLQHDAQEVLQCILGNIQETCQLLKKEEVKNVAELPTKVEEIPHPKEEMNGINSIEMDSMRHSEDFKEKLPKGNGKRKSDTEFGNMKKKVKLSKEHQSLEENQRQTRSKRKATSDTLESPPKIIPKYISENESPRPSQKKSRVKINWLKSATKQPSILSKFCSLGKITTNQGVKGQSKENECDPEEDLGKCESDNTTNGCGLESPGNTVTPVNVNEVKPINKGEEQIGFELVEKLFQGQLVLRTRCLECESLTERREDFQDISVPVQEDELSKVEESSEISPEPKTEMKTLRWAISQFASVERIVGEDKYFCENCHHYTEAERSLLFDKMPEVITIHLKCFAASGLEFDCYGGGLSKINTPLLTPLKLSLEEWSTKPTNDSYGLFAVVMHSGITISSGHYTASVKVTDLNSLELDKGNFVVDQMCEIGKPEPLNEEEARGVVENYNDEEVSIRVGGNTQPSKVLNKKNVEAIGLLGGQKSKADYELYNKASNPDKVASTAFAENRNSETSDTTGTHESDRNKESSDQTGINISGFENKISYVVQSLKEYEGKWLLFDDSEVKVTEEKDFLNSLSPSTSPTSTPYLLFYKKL

Consider `CN(CC[C@@H](Oc1ccc(-c2ccccc2)cc1)c1ccc(F)cc1)CC(=O)O`, for which the Potency result in assay [1], in assay [4], in assay [7], in [8], in assay [9] and in [10] was “inactive” in each case. The Potency in assay [2] is > 46 µM (inactive); in assay [3] it was > 46 µM (inactive); in [5] it was 2.51 µM (active); in assay [6] it was 6.31 µM (active).
As to `NC(N)=Nc1ccc(Cl)cc1`, the Potency in assay [2] and in assay [3] was > 46 µM (inactive) throughout. In addition, the Potency entry in assay [4], in assay [11], in [6], in assay [13], in assay [7] and in [8] was “inactive” in each case. Besides, the activity change, negative = inhibition in [12] was -3.61% (inactive). Besides, the max response in assay [12] (setting [15]) is -0.36%; in assay [12] (setting [16]), -4.97%.
For `Cc1nc(N=Nc2cc(S(=O)(=O)O)ccc2S(=O)(=O)O)c(COP(=O)(O)O)c(C=O)c1O`, the Potency result in assay [1], in assay [4], in assay [11], in assay [7] and in assay [8] was “inactive” throughout. Moreover, the Potency in [2] was > 46 µM (inactive); in assay [3] it was > 46 µM (inactive); in assay [14] it was 1 µM (active). Moreover, the activity change, negative = inhibition in assay [12] was -1.5% (inactive). In addition, the values for the max response in assay [12] (setting [15]) and in assay [12] (setting [16]) were -2.46% and -2.68%, respectively.
